Reference: PubChem BioAssay (Tox21)
“And” between values parts separate entries of the source, which are not always exact repeats. Identical values can stand only once. Results filed as inconclusive are left out. The source made the active and inactive calls. The call rests on the fitted dose curve; in most records, active means well fitted activation curve with a large enough effect in the repeat runs; inconclusive means weak or mixed curves; inactive means flat fitted curve, though single readings scatter.

Assay: A CellTox Green Cytotoxicity Assay to monitor cytotoxicity in HEK293 cells - 24 hour (AID 1224875); further: nearly all actives have a fitted effect of over 45% in size
Conditions: CellTox Green fluorescence; series mostly up to 76.8 µM; activity change: at the top concentration
Description: National Center for Advancing Translational Sciences [NCATS]
NIH Chemical Genomics Center [NCGC]
U.S. Environmental Protection Agency [EPA]
National Institutes of Environmental Health Sciences [NIEHS]
National Toxicology Program [NTP]
Cell-based models are critical for drug discovery. Determining the natural cytotoxic effects resulting from test compounds is an essential research activity. A CellTox Green Cytotoxicity Assay to monitor cytotoxicity in real time of continues cell culture during 40 hours of the compound treatment was used to screen Tox21 10K library compounds in Hek293 cells. CellTox Green Cytotoxicity Assay is a nonlytic, homogeneous, biofluorescent method to measure cytotoxicity in cell culture after experimental manipulation. The assay system uses a proprietary asymmetric cyanine dye that is excluded from viable cells but preferentially stains the dead cell's DNA. […] Viable cells produce no appreciable increases in fluorescence. Therefore, the fluorescence signal produced by the binding interaction with dead cell DNA is proportional to cytotoxicity.
The mixture of Hek293 cell suspension and reagents were dispensed at 600cells/6 ul/well in 1536-well tissue culture treated black solid bottom plates using a Multidrop dispenser. After the assay plates were incubated at a 37 C/5% CO2 incubator for 5 hours, 23 nL of compounds dissolved in DMSO, positive and negative controls was transferred to the assay plate by a pintool work station. The plates were incubated at 37 C for 40 hours. The fluorescence intensity were measured at 0h, 8h, 16h, 24h, 32h and 40h time points using ViewLux plate reader during compound treatment.
On the % scale 0 is the no-effect control and ±100 the full control effect; potency means the concentration at half of the fitted maximal effect.

Row | Structure (SMILES) | activity change | Potency
1 | C=C(C)C1CC=C(C)C(OC(C)=O)C1 (stereo not given) | -0.0565% (inactive) | 
2 | CN(C)c1ccc(C(=C2C=CC(=[N+](C)C)C=C2)c2ccccc2)cc1 |  | 19.5 µM (active) [middle of 4 runs]
3 | O=C1CC2(CCCC2)CC(=O)N1CCCCN1CCN(c2ncccn2)CC1 |  | inactive
4 | CC(=O)C1=C(C)[C@@H]2C[C@@]3(C1)[C@H](C)CC[C@H]3C2(C)C |  | inactive
5 | CCCN[C@H]1CCc2nc(N)sc2C1 |  | inactive
6 | CCn1c2ccccc2c2cc(N)ccc21 |  | inactive
7 | [Cl][In]([Cl])[Cl] | -6.26% (inactive) | 
8 | COc1ccc(Cc2cnc(N)nc2N)cc1OC | -4.07% [at 35.3 µM, hits give high values] (inactive) | 
9 | CC[C@H]1CN2CCc3cc(OC)c(OC)cc3[C@@H]2C[C@@H]1C[C@H]1NCCc2cc(OC)c(OC)cc21 | 20.9% [at 35.3 µM, hits give high values] (inactive) | 
10 | Nc1cc(Cl)c(-c2cc(Cl)c(N)cc2Cl)cc1Cl |  | inactive
11 | CC[C@@H](N)CO | -6.03% (inactive) | 
12 | CCCOC(=O)c1cc(O)c(O)c(O)c1 |  | inactive
13 | CC(C)(O)CCC(C)(C)O | -1.51% (inactive) | 
14 | CC1=C(C=O)C(C)(C)CC=C1 | -2.75% (inactive) | 
15 | O=C(O)CCc1ccccc1 | -10.9% (inactive) | 
16 | Cc1ccnc2c1NC(=O)c1cccnc1N2C1CC1 |  | inactive
17 | c1ccc2cc3c(ccc4ccccc43)cc2c1 |  | inactive
18 | C/C=C/c1ccc(OCC)c(O)c1 | 0.134% (inactive) | 
19 | CC(C)CCOCc1ccccc1 | 9.32% (inactive) | 
20 | OCCOCCN1CCN(C(c2ccccc2)c2ccc(Cl)cc2)CC1 (stereo not given) | 5.47% [at 35.3 µM, hits give high values] (inactive) | 

Row | Structure (SMILES) | activity change | Potency
21 | COc1ccc(CCN(C)CCCC(C#N)(c2ccc(OC)c(OC)c2)C(C)C)cc1OC (stereo not given) |  | inactive
22 | Cc1cc(Cc2cc(C)cc(C(C)(C)C)c2O)c(O)c(C(C)(C)C)c1 |  | 43.9 µM (active) and 43.6 µM (active)
23 | CCCCN(CCO)CCCC | -0.0706% (inactive) | 
24 | O=C(O)c1cn(-c2ccc(F)cc2)c2cc(N3CCNCC3)c(F)cc2c1=O |  | inactive
25 | c1ccc2c(c1)-c1cccc3c1c-2cc1ccccc13 |  | inactive
26 | CC(=O)N[C@@H](CS)C(=O)O | -17.4% [at 35.3 µM, hits give high values] (inactive) | 
27 | Oc1ccc(Cl)cc1Cc1cc(Cl)ccc1O |  | inactive
28 | O=C(Cl)c1cccc(C(=O)Cl)c1 |  | inactive
29 | CC(C)CCCCCCc1ccc(O)cc1 |  | 28 µM (active) and 38.9 µM (active)
30 | COC(c1ccccc1)(c1ccccc1)[C@H](Oc1nc(C)cc(C)n1)C(=O)O | -16.6% [at 35.3 µM, hits give high values] (inactive) | 
31 | CCCCCC(=O)O[C@]1(C(C)=O)CC[C@H]2[C@@H]3CCC4=CC(=O)CC[C@]4(C)[C@H]3CC[C@@]21C | 12.5% [at 35.3 µM, hits give high values] (inactive) | 
32 | CCCC(=O)c1ccccc1 | -4.87% (inactive) | 
33 | OCCN1CCNCC1 |  | inactive
34 | CCC[C@H](N[C@@H](C)C(=O)N1[C@H](C(=O)O)C[C@@H]2CCCC[C@@H]21)C(=O)OCC |  | inactive
35 | COC(=O)[C@H]1[C@H]2C[C@@H]3c4[nH]c5cc(OC)ccc5c4CCN3C[C@H]2C[C@@H](OC(=O)c2cc(OC)c(OC)c(OC)c2)[C@@H]1OC |  | inactive
36 | CC1=CC(=O)c2ccccc2C1=O |  | 24.5 µM (active) and 26.8 µM (active)
37 | CCCNC(C)C(=O)Nc1ccccc1C (stereo not given) | -16.2% [at 35.3 µM, hits give high values] (inactive) | 
38 | Cc1cccc([N+](=O)[O-])c1C(=O)O | -12.9% (inactive) | 
39 | O |  | inactive
40 | CCN1CCCC1CNC(=O)c1cc(S(=O)(=O)CC)c(N)cc1OC (stereo not given) | 4.43% [at 35.3 µM, hits give high values] (inactive) | 
